Data from PubChem BioAssay (NCI).
Compounds without any hit were thinned out: in the full panel of roughly 79,000, 15% have a hit. Values without a mark were called inactive. Activity calls are given as the source filed them. No stated cut-off is given here; in the data, active means growth inhibition above about 70%; inactive means the rest.

Test: NCI Yeast Anticancer Drug Screen. Data for the rad50EPP+ strain (AID 151);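 further: 0% = growth of vehicle-treated control cultures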
Conditions: S. cerevisiae rad50 mutant strain, hits give high values
Method: Growth inhibition of yeast strains with defined genetic alterations is measured as a screen for potential anti-cancer activity. Selected strains with alterations in DNA damage repair or cell cycle control were exposed to compounds and growth inhibition was measured relative to vehicle treated controls. The strain used in this assay is rad50EPP+

Row | SMILES | growth inhibition (at 1.2 µM) | growth inhibition (at 3.7 µM) | growth inhibition (at 11.0 µM) | growth inhibition (at 33.0 µM) | growth inhibition (at 100.0 µM)
1 | O=Cc1cccc2ccc3ccccc3c12 | 5% | 15% | 36% | 77% (active) | 95% (active)
2 | BrCC[P+](c1ccccc1)(c1ccccc1)c1ccccc1 | -44% | -47% | 19% | 88% (active) | 95% (active)
3 | CN=C(N)N/N=C/c1ccc2c(c1)Cc1ccccc1-2 | -6% | 12% | 23% | 32% | 97% (active)
4 | CC(C)C1=CC2=C[C@H](O)[C@H]3C(C)(C)CCC[C@]3(C)C2=C(O)C1=O | 0% | 19% | 69% | 97% (active) | 94% (active)
5 | O=C(NCCCCNCCCNC(=O)c1cc(-c2ccccc2)nc2ccccc12)c1cc(-c2ccccc2)nc2ccccc12 | 1% | 4% | 12% | 32% | 91% (active)
6 | CCCCCCCCCCCC1=C(O)C(=O)C=C(O)C1=O | -5% | -14% | 31% | 79% (active) | 84% (active)
7 | CCN(CC)CCN1C(=O)c2cccc3cc(OC)cc(c23)C1=O | 9% | 37% | 60% | 86% (active) | 93% (active)
8 | NC(N)=N/N=C\c1c2ccccc2cc2ccccc12 | -28% | -20% | -7% | 6% | 23%
